Laboratory results published in the supplement of paper PMC6555819.

Tested on: RARg homodimer (NR concentration 270 nM)
Test: PBM binding z-score (relative to random genomic background probes); higher = stronger binding; sequences stand for … in GC…GCGATTGACAGCGTAGAATGAAGG
Method in brief: (§1)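 The probes on custom Agilent 4×180K protein-binding microarrays were double-stranded, with 34-nt variable regions bearing direct-repeat seeds, single-nucleotide variants, half-site ablations and random human genomic background sequences. Incubation lasted 1 h with ligand-free nuclear receptor dimers in PBS pH 7.4, 2% milk, 0.02% Triton X-100, 1 mM DTT, 0.2 mg/mL BSA and 0.4 mg/ml salmon testes DNA. Antibodies against each partner (one per run) detected bound dimers, and fluorescence scans were regression-normalized. Binding z-scores take the random background probes as reference.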

Sequence | PBM binding z-score
ATACCAAGGTGATAGTGAGGTCGTTGATACTAAC | 0.961
ATCTCTAGGTACGACTCAGTTCAGTGAAGAACGC | 0.331
TCAGACAGGTGAAGGTAATTCAGGTACGCAGTCG | 0.626
ATATGTAGGTTACATCCGGGTCATACAGGCTATG | 2.26
GCTAGTTGGTCAGGAAAAGGTCACACACCGGTCG | 4.46
TCGAGTAGGCTAGTCGGGGCATTCAGCCAACATA | -0.738
ACTCGGAGGACAAAGTTCAGAGCTACGCCAGTGA | 2.63
ACTAGTTGGTCAGCTGAGGTTACACACAATTCGG | 1.69
TCATGTAGATCAAGCAGGTTAAGAAAGCCTGAGT | 0.0856
CCTACTGGGCCATCAGGTCAGTGATATCAACGTT | 1.57
ATCTCTAGGTAACGTTCAGTGAAAGATCGATAGA | 0.638
TCTAGCAGGCCAGAGGGTCACTCAGGAGGTACGG | 1.67
ATCGAAAGGTCGAGGTGACTATAGAGAAAGGGAA | 4.53
TCTATGAGTTGAAGGGCAACCGACGAGTCCGTTT | 0.461
CCTACTGGGCCATTCGGAGGTCATTGATCATATG | 2.55
CGAACTAGGCCATCCAGGACAGTGAATACATTGA | 0.851
ATCTCTAGCTAAAGATAGTTCAGTGAATGCAAAT | 0.353
TGAAAGAGGTTATAAGATCAGGGAACGTTGCAAA | 1.15
CCTACTGGGCCTTTCAGAGGTCATTGATCATATG | 2.71
GGAACGAGGGCAAGTTGATAACAGAGTTTGATGG | 2.06

Sequence | PBM binding z-score
TCAGACAGGCGAAGGTAACTCAGGTACGCAGTCG | -0.377
TCATATAGGTAAAAGCTGAAAGTCGGTGTGGTAA | -0.318
CCGACTGGGGCAAAGGCTACCATACTCAGTACGA | 0.501
CGTCCAAAGTCATAGGAGGTCAGTGAAGACAGAT | 2.75
TCTCGGAGGACACGGAGGTCAGAGCTTTCCAGAG | 3.91
TCTCGGACGACACGAAAGGTCAGAGCTCGACATC | 4.55
TCTTGTAGATCAAGCAGGTTCAGAAAGCCTGAGT | -0.414
ACTGACGGGTCAACGAGGTTATAGCACGCGTATA | 4.97
TCGATTAGGTTAGGGGCATTCAGAATGGCGTCGA | 0.723
TCGAGTAGGTTAGCAATGGGGCATTCAGCTTTCT | -0.0673
AATACAGGGTCAGTAGGCCAGAGTAGGTACGAAT | 4.31
ATCGAAAGCTCGACGAGGTGAGTATACACCGTTT | 0.303
TAGCCTAGGTGATGCGGGCCAGTATAGTGTCGGC | -0.372
CTCGAAAGGTCGGTTGAGATGAGTATACGGATAA | 2.5
CCTAGTTGGTCCAGGTCACACACGCTATAGGTAC | 2.73
CCTATTAGTTGACCATAATGGCAACCGAAGCTCG | 0.606
TGAATGAGGTTATCAGATCAGGGAACGTTGCAAA | 1.06
TCTATTAGTTGATTAGGGCTACCGAAACAGCGGA | 0.15
AGACCAAGGTGATCGTGAGGTCGTTGATACTAAC | 0.635
GCTAGCAGGCCATTTGGATCACTCAATGACGGGC | -0.00293

Tested on: RXRa DBDmut IVT, anti-RXR (DBD mutation: RXRa K156A/R161A, NR concentration 90 nM)
Test: as above
Method in brief: as §1

Sequence | PBM binding z-score
ATACCAAGGTGATAGTGAGGTCGTTGATACTAAC | 0.897
ATCTCTAGGTACGACTCAGTTCAGTGAAGAACGC | 1.19
TCAGACAGGTGAAGGTAATTCAGGTACGCAGTCG | 1.5
ATATGTAGGTTACATCCGGGTCATACAGGCTATG | 0.757
GCTAGTTGGTCAGGAAAAGGTCACACACCGGTCG | 0.286
TCGAGTAGGCTAGTCGGGGCATTCAGCCAACATA | -0.313
ACTCGGAGGACAAAGTTCAGAGCTACGCCAGTGA | 2.1
ACTAGTTGGTCAGCTGAGGTTACACACAATTCGG | 0.642
TCATGTAGATCAAGCAGGTTAAGAAAGCCTGAGT | 0.962
CCTACTGGGCCATCAGGTCAGTGATATCAACGTT | -0.413
ATCTCTAGGTAACGTTCAGTGAAAGATCGATAGA | 0.201
TCTAGCAGGCCAGAGGGTCACTCAGGAGGTACGG | 0.0347
ATCGAAAGGTCGAGGTGACTATAGAGAAAGGGAA | 1.37
TCTATGAGTTGAAGGGCAACCGACGAGTCCGTTT | 1.55
CCTACTGGGCCATTCGGAGGTCATTGATCATATG | 0.347
CGAACTAGGCCATCCAGGACAGTGAATACATTGA | 0.537
ATCTCTAGCTAAAGATAGTTCAGTGAATGCAAAT | -0.2
TGAAAGAGGTTATAAGATCAGGGAACGTTGCAAA | 0.022
CCTACTGGGCCTTTCAGAGGTCATTGATCATATG | 0.749
GGAACGAGGGCAAGTTGATAACAGAGTTTGATGG | 2.29

Sequence | PBM binding z-score
TCAGACAGGCGAAGGTAACTCAGGTACGCAGTCG | 0.863
TCATATAGGTAAAAGCTGAAAGTCGGTGTGGTAA | 1.45
CCGACTGGGGCAAAGGCTACCATACTCAGTACGA | -0.632
CGTCCAAAGTCATAGGAGGTCAGTGAAGACAGAT | 0.438
TCTCGGAGGACACGGAGGTCAGAGCTTTCCAGAG | 0.792
TCTCGGACGACACGAAAGGTCAGAGCTCGACATC | 0.759
TCTTGTAGATCAAGCAGGTTCAGAAAGCCTGAGT | 0.872
ACTGACGGGTCAACGAGGTTATAGCACGCGTATA | 1.69
TCGATTAGGTTAGGGGCATTCAGAATGGCGTCGA | 1.34
TCGAGTAGGTTAGCAATGGGGCATTCAGCTTTCT | 0.158
AATACAGGGTCAGTAGGCCAGAGTAGGTACGAAT | 1.86
ATCGAAAGCTCGACGAGGTGAGTATACACCGTTT | -0.125
TAGCCTAGGTGATGCGGGCCAGTATAGTGTCGGC | -1.62
CTCGAAAGGTCGGTTGAGATGAGTATACGGATAA | 0.887
CCTAGTTGGTCCAGGTCACACACGCTATAGGTAC | 1.35
CCTATTAGTTGACCATAATGGCAACCGAAGCTCG | 0.918
TGAATGAGGTTATCAGATCAGGGAACGTTGCAAA | 0.731
TCTATTAGTTGATTAGGGCTACCGAAACAGCGGA | 0.904
AGACCAAGGTGATCGTGAGGTCGTTGATACTAAC | 0.408
GCTAGCAGGCCATTTGGATCACTCAATGACGGGC | 0.0121
